Screening data from PubChem.
HT1080-NT tox = qHTS for induction of synthetic lethality in tumor cells producing 2HG: qHTS for the HT-1080-NT fibrosarcoma cell line; HT-1080-NT fibrosarcoma viability, CellTiter-Glo ATP luminescence, 48 h; Potency, µM (titrated, usually from 46.1 µM), for the others: top-dose activity, negative = less viability, most hits filed as cytotoxic; actives 1.6% (n = 360,000); AID 686970, 2013;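 also: NT is the 2HG producing partner of a matched IDH1 knockdown line; 0% = DMSO-treated cells and -100% = media-only wells without cells; nearly all actives have a fitted effect of over 55% in size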
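Compounds were tested in concentration-response format on HT-1080-NT cells for 48 hours at 37 degrees C. Cell viability came from CellTiter-Glo luminescence; curves were classified by r2, response magnitude and activity.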
KB-3-1 cytotox = qHTS assay for MDR1-selective chemotherapeutics: Primary screen using the parental adenocarcinoma cell KB-3-1; KB-3-1 viability, CellTiter-Glo ATP luminescence, 72 h; Potency, µM (titrated, usually from 46.1 µM), actives largely listed as cytotoxic; actives 1.4% (n = 400,000); also: nearly all actives have a fitted effect of over 60% in size
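Using CellTiter-Glo luminescence, growth of non-resistant KB-3-1 adenocarcinoma cells is assessed 72 h after pin-tool compound addition at 37 °C. Normalized responses across the concentration series yield fitted curves.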
TDP1 cell CPT = qHTS for Inhibitors of human tyrosyl-DNA phosphodiesterase 1 (TDP1): qHTS in cells in presence of CPT; chicken DT40 Tdp1-/-;hTDP1 cells + 20 nM CPT, ATP luminescence, 48 h; Potency, µM (doses to about 46.2 µM), for the others: at the top dose activity change, negative = growth inhibition, hits mostly inhibitors; actives 12% (n = 420,000); AID 686979, 2013; also: nearly all actives have a fitted effect of over 55% in size
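Chicken DT40 Tdp1-/- cells stably complemented with human TDP1 were seeded at 400 cells/well in medium containing 20 nM camptothecin, exposed to pin-transferred compounds, and grown at 37 °C for at least 48 hr. Viability was read as ATP luminescence.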
KB-V1 MDR tox = qHTS assay for MDR1-selective chemotherapeutics: Primary screen using the drug-selected MDR subline cells KB-V1; KB-V1 MDR cells viability, CellTiter-Glo, 72 h; Potency, µM (top dose mostly 46.1 µM), most hits filed as cytotoxic; actives 3.4% (n = 400,000); also: nearly all actives have a fitted effect of over 60% in size
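qHTS viability screen in drug-selected KB-V1 MDR cells: 72 h compound treatment at 37 degrees C, ATP luminescence end point.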
DT40 TDP1 no CPT = qHTS for Inhibitors of human tyrosyl-DNA phosphodiesterase 1 (TDP1): qHTS in cells in absence of CPT | DT40 Tdp1-/- hTDP1 cells, no CPT, ATP luminescence, 48 h | Potency, µM (top dose mostly 46.2 µM), for inactives: at the highest dose activity change, negative = growth inhibition, usual class: inhibitors | actives 15% (n = 420,000) | AID 686978, 2013; also: nearly all actives have a fitted effect of over 55% in size
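Cells were dispensed at 400 per well, compounds added by pin tool, plates incubated ≥48 hr at 37 °C, then CellTiter-Glo added for 30 min at room temperature before luminescence reading. Line: DT40 Tdp1-/- complemented with hTDP1; camptothecin omitted.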
HT1080 IDH1KD tx = qHTS for induction of synthetic lethality in tumor cells producing 2HG: qHTS for the HT-1080-IDH1KD cell line | HT-1080 IDH1 knockdown viability, ATP luminescence, 48 h | Potency, µM (doses to about 46.1 µM), for the others: at the top dose activity, negative = toxicity, hits mostly cytotoxic | actives 2% (n = 360,000);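 also: 0% = DMSO wells and -100% = cell-free medium wells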
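HT-1080-IDH1KD cells (IDH1 knocked down), 750/well in RPMI with 5% FBS, treated with compound 48 h at 37 degrees C. Viability by CellTiter-Glo luminescence, normalised to DMSO and no-cell wells; concentration-response curves classed.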
The depositor's hits bear a star. In the library only some 19% were active in any assay of this set; here they are far more common. Calls follow the shape of the dose curve; as a rule, active = well fitted curve in the direction sought with a large enough effect; inconclusive = small, poorly fitted or top-dose-only effect, or another doubt; inactive = no such curve, though single readings can be large; an effect the other way counts as inactive or inconclusive. Unless noted, % is scaled to controls: 0 for no effect and ±100 for the full control effect; potency is read from the fitted curve at half-maximal effect.

Screening CCCCc1c(-c2ccccc2)ncn1CCc1ccccc1OC returned HT1080-NT tox inconclusive, KB-3-1 cytotox inconclusive, TDP1 cell CPT inconclusive, KB-V1 MDR tox 10µM*, DT40 TDP1 no CPT 16µM* and HT1080 IDH1KD tx inconclusive.
CC(OC(=O)CSCC(=O)Nc1ccc(Cl)cc1)C(=O)N(C)Cc1ccccc1 (stereo not given) was read as HT1080-NT tox -1%, KB-3-1 cytotox inactive, TDP1 cell CPT inconclusive, KB-V1 MDR tox inactive, DT40 TDP1 no CPT inconclusive and HT1080 IDH1KD tx 5%.
`COc1ccc(C2NC(=O)NC3=C2CCc2ccccc23)cc1` (stereo not given) gave HT1080-NT tox 15µM*, KB-3-1 cytotox 18µM*, TDP1 cell CPT inconclusive, KB-V1 MDR tox 13µM*, DT40 TDP1 no CPT inconclusive and HT1080 IDH1KD tx 18µM*.
COc1c(Cl)cc(C(=O)NN)cc1Cl was read as HT1080-NT tox 2.1µM*, KB-3-1 cytotox inactive, TDP1 cell CPT 0%, KB-V1 MDR tox inactive, DT40 TDP1 no CPT inconclusive and HT1080 IDH1KD tx 2.6µM*.
CCN(CC)c1ccc(NC(=O)CC2Oc3ccccc3NC2=O)c(C)c1 (stereo not given) was read as HT1080-NT tox -13%, KB-3-1 cytotox inconclusive, TDP1 cell CPT inconclusive, KB-V1 MDR tox inconclusive, DT40 TDP1 no CPT inconclusive and HT1080 IDH1KD tx -18%.
`CCOC(=O)C(=O)/C(C#N)=C/Nc1ccccc1` gave HT1080-NT tox 9%, KB-3-1 cytotox inactive, TDP1 cell CPT 4%, KB-V1 MDR tox inconclusive, DT40 TDP1 no CPT -9% and HT1080 IDH1KD tx 18%.
For CCc1nnc(NC(=O)c2ccc(COc3cccc(C)c3)o2)s1 the results were HT1080-NT tox -1%, KB-3-1 cytotox inactive, TDP1 cell CPT -1%, KB-V1 MDR tox inactive, DT40 TDP1 no CPT -15% and HT1080 IDH1KD tx -12%.
`Cc1nnc2ccc(Oc3ccc(-c4ccccc4)cc3)nn12` gave HT1080-NT tox -27%, KB-3-1 cytotox inactive, TDP1 cell CPT 13µM*, KB-V1 MDR tox inactive, DT40 TDP1 no CPT inconclusive and HT1080 IDH1KD tx inconclusive.
Screening CCCNC(=O)C1CCN(Cc2cc3ccccc3n2Cc2ccccc2)CC1 returned KB-3-1 cytotox inactive, TDP1 cell CPT inconclusive, KB-V1 MDR tox inactive and DT40 TDP1 no CPT 18µM*.
Screening COc1cccc(-c2ccc3ncnc(N4CCN(C)CC4)c3c2)c1 returned TDP1 cell CPT 13µM* and DT40 TDP1 no CPT 23µM*.
`O=S(=O)(c1ccccc1)N1CCC2(CC1)CN(c1ccccc1)C2` gave TDP1 cell CPT -2% and DT40 TDP1 no CPT inconclusive.
`Cc1ccc(-c2n[nH]c3c2C(c2ccccc2Cl)N(c2ccc(C(=O)O)cc2)C3=O)cc1` (stereo not given) gave KB-3-1 cytotox inactive, TDP1 cell CPT -23%, KB-V1 MDR tox inconclusive and DT40 TDP1 no CPT inconclusive.
Cc1cccc(CN2CCN(CC(=O)NCCc3ccc(Cl)cc3)C2=O)c1 was read as KB-3-1 cytotox inactive, TDP1 cell CPT -13%, KB-V1 MDR tox inactive and DT40 TDP1 no CPT inconclusive.
